# According to the supplement of paper PMC6555819:
# System: VDR:RXRa (NR concentration 270 nM, RXRa partner concentration 90 nM)
# Assay: PBM binding z-score (relative to random genomic background probes); higher = stronger binding; sequences stand for … in GC…GCGATTGACAGCGTAGAATGAAGG
# Method: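 Protein-binding microarray (Agilent 4x180K custom design, double-stranded 60-nt probes: 5' GC cap, 34-nt variable region, 24-nt constant primer region; full probe sequence given). Purified or IVT nuclear receptor:RXRα heterodimers (3:1 NR:RXRα, mostly 270:90 nM) or homodimers were incubated for 1 h in PBS with 2% milk and no ligand, then detected with Alexa488 antibodies. Fluorescence from o1-orientation probes (~5 replicates averaged) was converted to z-scores against 500 random hg19 background probes. Variable regions are seed direct-repeat (DR0–DR5) sites, all their single-nucleotide variants and half-site ablations.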
row,Sequence,PBM binding z-score
1,GCATATAAGTAATACAAGGTGAAAGTCCGATTGT,0.0691
2,CAAACTAGGTCACCGGAAGGCCAAAGTCCGCATG,3.23
3,GTATCAAGGTGAATAGGTCGTTGATGAGTAGGCG,1.1
4,GCTTGTAGAGCAAGGTTAAGAAAGACTAAGCTAA,-0.112
5,CCTAGTTGGTCAGGAGGTCAGACACCGGATATGA,2.22
6,ATCTCTAGGTCAGACTCAGTTCAGTGAAGAACGC,3.36
7,TCTAGTTGGTCAAGGAGGTCACACACGACGGGTA,5.23
8,TCTCGGAGGACACGAAAGGTCCGAGCTCGACATC,-0.242
9,TTACCGAGGTGAAGGTCGTTGATCCCTCTGTAGA,1.5
10,CGAACTAGGTCAAGGACAGTGTATCTCCGCACGC,1.78
11,CAAACTAGGTCACAGAGGTCAATGTCCGTGCGTA,7.62
12,CAAACTAGGTCAAGGTAAAAGTCGGTTTGTGCCA,1.79
13,CCTAGCAGTCCAATCTGGGTCACTCAAGGCTTGA,0.794
14,CCTAGAAGGCCAGGGTCACTCAAGCATTTCGCTT,2.94
15,CCTACTGGGCCACGAAAGGTCATTGCTTCAGTGA,4.23
16,GCTAGCAGGCCATTTGGGTCTCTCAATGACGGGC,-0.594
17,CGTCCATGGTCAATGCTAGGTCAGTGAAAGCATT,0.204
18,TGAATGAGGTTATAAGATCAGGGACCGTTGCAAA,1.25
19,GGAACGAGGGCTTTCGAGTTGATAGCATGGCGAT,-0.0757
20,GCTTACGGGTCAAAGGTTGTAGCATGAATAGAAT,4.66

row,Sequence,PBM binding z-score
1,AGAATGAGGTTGTACGTAGATCAGGGAAGAAAGT,0.177
2,TCTTGTAGATCAAATGTTAAGAAAGCCGAAGCCT,0.366
3,CCAGAAAGGTGAGAAGGTAACTCAGCCTCGATTA,0.43
4,CCTATTAGTTGACCATCAGGGCAACCGAAGCTCG,0.508
5,CGTCCAAGGTCCAAGGTCAGTGAAGAGATGACGG,1.6
6,CCGACTGGGCCAAAAAGGTCATTGATGCCGATAA,4.64
7,CCAGACAGGTGAGAAGGTCACTCAGCCTCGATTA,2.66
8,TTACCAAGGTGAAGGTCGTTGAGCCCTCTGTAGA,1
9,ATCTCTAGCTAACAAGTTCAGTGAAAGAGAGGAC,1.64
10,CCTAGTTGGTCAATGTCACACACGCTATAGGTAC,0.974
11,ATGTCTAGGTAAGACTCAGTTCAGTGAAGAACGC,0.683
12,ATCTCTAGGCAAAAGTTCAGTGAATCCCGAGGAT,0.715
13,GCGACTGTGGCATCAGCAGGTTACCATAACTTAA,-0.319
14,CCTAGTTGGTCAAGGTCGCACACGCTATAGGTAC,1.75
15,CGTCCAAGGTGAGAGAGGTCAGTGAATGCCGAGT,5.51
16,ATCTCTAGGTAAAGTTCAGTGATAGATCGATAGA,1.47
17,TATCCTAGGTCATTGGGCCAGTATAGTACGCATC,3.04
18,CGTCCAAGGTCAATGCTAGGTCTGTGAAAGCATT,3.76
19,ACAGACAGGTGAGTGAAGGTGACTCAGCTGGACG,-0.119
20,ATATGTAGGTTAGCTGTGGTCATTCAGACTAGGC,0.859
